In ChEMBL document CHEMBL1201862, “PubChem BioAssay data set” (2004) one finds GI50 data, which are given here for 11 substances.

Among all 54,000 sequences or so, about 3,300 (6.1%) were called active. Cut-off read from the data, not from the text of the source: active = GI50 up to about 1.1 µM and inactive = higher. These entries were drawn from the full list. Measured potencies and affinities stand elsewhere.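 All cell lines were grown in 96-well plates and treated with compound for 48 hours. GI50 marks 50% less growth.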

This assay has as its system Malme-3M. In words: NCI tumour cell line growth inhibition, 48 h.
“[Bis(aminomethyl)pentamethylenesilane]tetrachloropaltinum(IV), CHEMBL2146204” had a GI50 of 1220 nM.

As to “[Bis(aminomethyl)tetramethylenesilane]dichloropaltinum(II), CHEMBL2146205”, the GI50 amounted to 8590 nM. In turn, “[Bis(aminomethyl)dimethylsilane]tetrachloroplatinum(IV), CHEMBL2146190” registered a GI50 of 2770 nM. Then “[Bis(aminomethyl)tetramethylenesilane]tetrachloropaltinum(IV), CHEMBL2146189”, with 1620 nM; and “cis-Bis[[(trimethylsilyl)methyl]amino]tetrachloroplatinum(IV), CHEMBL2146191”, with 2250 nM; and “mu-(1,7-nanodiamine-N,N')bis-(cis-aminedichloroplatimum (II)), CHEMBL2146215”, with 2410 nM.

Turning to “[Bis(aminomethyl)diethylsilane]tetrachloroplatinum(IV), CHEMBL2146203”, the GI50 worked out at 1220 nM.

Substance CISPLATIN, CHEMBL11359 returned a GI50 of 1600 nM. “[Bis(aminomethyl)ethylmethylsilane]tetrachloroplatinum(IV), CHEMBL2146192”: the GI50 came to 2080 nM. For the substance “[Bis(aminomethyl)pentamethylenesilane]dichloropaltinum(II), CHEMBL2146202”, the GI50 was 1540 nM.

“[Bis(aminomethyl)dimethylsilane]dichloroplatinum (II), CHEMBL2146201” yielded a GI50 of 17700 nM.
